Here are results for 17 molecules from ChEMBL document CHEMBL3988442, “University of Dundee, Small-Polar-MMV Screening Library” (2021).

Test [1] deals with T1, Aspartate--tRNA(Asp/Asn) ligase (Mycobacterium tuberculosis (strain ATCC 25618 / H37Rv)) (UniProt P9WFW3).
T1 sequence (whole entry): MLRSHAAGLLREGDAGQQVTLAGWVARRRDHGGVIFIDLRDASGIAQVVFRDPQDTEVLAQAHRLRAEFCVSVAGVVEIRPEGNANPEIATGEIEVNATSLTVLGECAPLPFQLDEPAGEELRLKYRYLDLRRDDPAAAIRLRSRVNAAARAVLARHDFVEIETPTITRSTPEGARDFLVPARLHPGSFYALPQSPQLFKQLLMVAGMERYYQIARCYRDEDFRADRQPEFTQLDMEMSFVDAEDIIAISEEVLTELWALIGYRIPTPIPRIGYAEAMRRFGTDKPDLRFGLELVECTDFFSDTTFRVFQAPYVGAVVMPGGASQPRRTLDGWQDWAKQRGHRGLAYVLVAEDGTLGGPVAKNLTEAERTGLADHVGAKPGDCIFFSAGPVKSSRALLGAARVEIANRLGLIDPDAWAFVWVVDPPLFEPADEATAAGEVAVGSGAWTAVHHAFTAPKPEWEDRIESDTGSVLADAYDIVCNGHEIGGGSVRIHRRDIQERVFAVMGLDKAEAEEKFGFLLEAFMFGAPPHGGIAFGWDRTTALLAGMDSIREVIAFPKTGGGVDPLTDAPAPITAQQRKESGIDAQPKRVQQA
Nature of the test: Assay for Asp RNA synthetase-1 from Mycobacterium tuberculosis. The arrangement: scale not given: direction of the effect not stated beside the values. The conditions noted are these: 30 µM. In kind it is functional.

Test [2] deals with Shiga toxin 2 (Escherichia coli O157:H7) (UniProt P09385+P09386). Nature of the test: E. coli 0.157:H7 Shiga Toxin SOP - stx2 screening assay. It is filed as functional. The arrangement: scale not given: direction of the effect not stated beside the values. To be noted: 30 µM.

Regarding `O=C(NC1CC1)[C@H]1C[C@H]2OCC[C@H]2N(CC2CC2)C1`, the Percent Effect in test [1] is 3.52%; in test [2], -19.5%.
On to `O=C(NCCN1CCCCCC1=O)c1ccn(-c2ccc(F)cc2)n1`, for which the figures for the Percent Effect in test [1] and in test [2] were 3.8% and 14.8%, respectively.
The matching figures for `Cc1ccc(N2CC3(COCCN(Cc4nccs4)C3)OCC2=O)s1` (centres undefined): 7.04% and -13.5%.
For `CC(NC(=O)N1CCC(OCc2ccccc2)CC1)c1nncn1C` (centres undefined) the same measures were -3.22% and 3.46%.
As for `CC(C)COCC1CN(Cc2ccc3c(c2)OCO3)Cc2ncn(C)c21` (centres undefined), the Percent Effect is 2.63% in test [1] and -19.1% in test [2].
With `Cc1nnc(NC(=O)NCc2cc(F)cc(F)c2)s1`, the Percent Effect in test [1] worked out at 4.55%; in test [2], 29.7%.
As to `CCc1noc(C)c1C(=O)N1CCCC1Cn1cc(C)cn1` (centres undefined), the Percent Effect in test [1] was determined as 4.02%; in test [2], 31.4%.
For `O=C(NCc1cccc2cccnc12)N1CCC(n2cncn2)CC1` the same measures were -6.04% and 8.18%.
For `CN(C)c1cc2c(nn1)CCN(C(=O)Cc1noc3ccccc13)C2`, the Percent Effect is 0.589% in test [1] and -8.79% in test [2].
The matching figures for `CNC(=O)c1cccc(NC(=O)CN2CCN(S(C)(=O)=O)CC2)c1`: -5.52% and 1.24%.
For `O=C(NCCC1CCCO1)c1ccccc1N1CCOCC1` (centres undefined) the same measures were -8.37% and -3.88%.
For `Cc1cc(C(=O)N2CCc3nnc(N(C)C)cc3C2)c(C)n1C1CC1` the same measures were 0.451% and -0.445%.
Turning to `CCc1nc(C2CCCN(C(=O)c3cn(C)nc3C)C2)no1` (centres undefined), the Percent Effect in test [1] is -7.17%; in test [2], -20.7%.
The matching figures for `CCc1nnc(CN2CCN(C(=O)c3ccccn3)CC2)o1`: -0.577% and 21.4%.
For `COc1cccc2c1ccn2CCC(=O)NCCCC(=O)O` the same measures were -1.42% and -21%.
The matching figures for `CN(C)S(=O)(=O)c1ccc(OCCNCCn2cccn2)cc1`: -6.56% and -13.8%.
As for `Cc1c(C(=O)NC(CN2CCCC2=O)c2ccccc2)cnn1C` (centres undefined), the Percent Effect is -1.08% in test [1] and 34% in test [2].
